Shh pathway inh – blocks Sonic Hedgehog signaling; 22,000 tested, 2.1% active; Shh-LIGHT2 Gli-luciferase reporter, 30 h; inhibition, % (no concentration beside the values);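 active means mean inhibition across valid replicates above about 65%, limit read from the data; inconclusive means mean under the limit, yet half or more replicates past it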;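 further: pathway switched on by Shh-conditioned medium diluted 1 in 25 in low serum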
PD-1 reverse act – reversal of PD-1 mediated T-cell inhibition. primary human CD4 T cells, PD-L1 beads, CellTiter-Glo 96 h. activation, % (no concentration beside the values). 29,000 tested, under 10 active; call rule not given here;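 further: 0% = median vehicle wells and 100% = positive control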
NOMO-1 viab – STK33 inhibitor candidate reducing NOMO-1 cell viability. inhibition, % (test concentration not listed). 37,000 tested, 7.5% active. AID 2330. NOMO-1 AML viability, CellTiter-Glo luminescence, 72 h; in the data active means inhibition above about 80%; inconclusive means no clear call, values can overlap the other calls
Starred values were filed as active, the others as inactive; ? = inconclusive; · = not tested or not shown. Compounds with a hit are over-represented: about 7.7% of the library has one in this group of screens.

SMILES | Shh pathway inh | PD-1 reverse act | NOMO-1 viab
C[C@H](CO)N1C[C@H](C)[C@H](CN(C)Cc2ccc3c(c2)OCO3)Oc2ccc(NC(=O)Nc3ccccc3)cc2C1=O | · | 0.5 | 93.7*
COc1ccc(CN(C)C[C@H]2OCCCC[C@@H](C)Oc3ccc(NC(=O)Nc4ccc(F)cc4)cc3C(=O)N([C@H](C)CO)C[C@@H]2C)cc1 | 28.1 | -1.7 | 42.8
COc1ccc(NC(=O)Nc2ccc3c(c2)C(=O)N([C@@H](C)CO)C[C@@H](C)[C@@H](CN(C)Cc2ccncc2)O3)cc1 | -13.3 | 0.8 | 22.1
Cn1nc(OC(C)(C)C(=O)Oc2ccc(Cl)cc2Cl)cc1C(F)(F)F | 1.3 | -0.4 | 33.2
O=C1CCC(=O)N1CN(C(=O)C(F)(F)F)c1ccccc1 | · | 0.9 | 0.1
CCc1nc2sc3c(c2c2nnc(SCC(=O)OC)n12)CCC3 | · | · | 27.4
Cc1ccc(S(=O)(=O)Nc2cccc3c2O[C@@H](CN(C)Cc2ccc(C(=O)Nc4ccccc4N)cc2)[C@H](C)CN([C@H](C)CO)C3=O)cc1 | · | -0.6 | 72.1
CC1(C)Cc2c(sc3ncn4nc(-c5ccccc5)nc4c23)C(C)(C)N1 | -12.5 | -1.6 | 117.5*
COc1cccc(NC(=O)c2ccc(OC)c(OC)c2)c1 | -36.5 | 0.2 | 38.7
O=C(c1ccc(Oc2ccccc2)cc1)c1coc2ccc(O)cc12 | -49.1 | 0.0 | 139.3*
Nc1c2ccccc2nc2ccccc12 | -11.5 | · | 106.8*
C[C@H](CO)N1C[C@H](C)[C@H](CN(C)Cc2ccc(-c3ccccc3)cc2)Oc2ccc(NC(=O)Nc3cccc4ccccc34)cc2CC1=O | · | 0.8 | 54.5
O=C1C=CC(O)(/C=C/C(=O)OC[C@H]2O[C@@H](Oc3ccc(O)cc3)[C@H](O)[C@@H](OC(=O)/C=C/C3(O)C=CC(=O)C=C3)[C@@H]2O)C=C1 | -5.5 | -10.4 | 87.2*
CCOC(=O)C(C)Oc1ccc2c(-c3ccccc3)cc(=O)oc2c1 (configuration not stated) | 5.3 | -0.8 | 109.0*
C[C@@H]1CN([C@H](C)CO)C(=O)c2cccc(NC(=O)C3CCCCC3)c2O[C@H]1CN(C)Cc1ccc(C(F)(F)F)cc1 | 10.6 | -6.0 | 103.7*
C[C@H](CO)N1C[C@H](C)[C@H](CN(C)Cc2ccc3c(c2)OCO3)Oc2ccc(NC(=O)Nc3cccc4ccccc34)cc2C1=O | · | · | 97.8*
COCCNC(=O)CC1Sc2ccccc2NC1=O (configuration not stated) | · | 0.4 | -2.6
O=C(O)CCNS(=O)(=O)c1cccc(F)c1 | · | 0.7 | 3.7
Cc1ccc(S(=O)(=O)Nc2ccc3c(c2)CC(=O)N([C@H](C)CO)C[C@H](C)[C@H](CN(C)CC2CCCCC2)O3)cc1 | 32.4 | -1.7 | 98.6*
C[C@@H]1CN([C@@H](C)CO)C(=O)c2cc(NC(=O)CCC(F)(F)F)ccc2O[C@@H]1CN(C)Cc1ccc(-c2ccccc2)cc1 | · | -1.7 | 63.5
COc1cc2c(cc1OC)N1C(=O)C[C@]34C=CCN5CC[C@@H]2[C@@H](CC3)[C@]514 | -4.1 | · | ·
Cc1ccc(S(=O)(=O)Nc2cccc3c2O[C@@H](CN(C)C(=O)NC2CCCCC2)[C@@H](C)CN([C@@H](C)CO)C3=O)cc1 | -21.1 | -3.7 | 27.0
C[C@@H]1CN([C@@H](C)CO)C(=O)c2cc(NC(=O)Nc3ccc4c(c3)OCO4)ccc2O[C@@H]1CN(C)Cc1ccc2c(c1)OCO2 | 21.0 | 1.6 | 28.2
O=C(CSc1nnc(-c2cccnc2)n1-c1cccc(C(F)(F)F)c1)c1ccc(F)cc1 | · | -1.5 | 17.1
C1=CN(c2ccccc2)C(C=NCc2ccccc2)=CS1 | -8.7 | 0.6 | 69.1
SMILES | Shh pathway inh | PD-1 reverse act | NOMO-1 viab
C[C@H]1CN([C@@H](C)CO)C(=O)c2cccc(NS(=O)(=O)c3ccc(Cl)cc3)c2O[C@@H]1CN(C)Cc1ccc(C(=O)Nc2ccccc2N)cc1 | · | -2.6 | 126.3*
CN1C(=O)C(Cc2ccccc2)(c2ccccc2)c2ccccc21 (configuration not stated) | -68.5 | -1.8 | 48.5
COc1ccccc1CC(=O)Nc1cc(Cl)ccc1C(=O)O | · | · | 17.3
COc1ccc(-c2nc(SCc3ccc(OC)c([N+](=O)[O-])c3)n[nH]2)cc1 | · | 0.7 | 1.8
C[C@@H]1O[C@@H](OC[C@H]2O[C@@H](OCCc3ccc(O)c(O)c3)[C@H](O)[C@@H](O)[C@@H]2OC(=O)/C=C/c2ccc(O)c(O)c2)[C@H](O)[C@H](O)[C@H]1O | -63.9 | 0.6 | 21.4
C=CCn1c(SCC(=O)c2ccccc2)nnc1-c1sc2nc(C)cc(C)c2c1N | 35.0 | 1.2 | 6.2
C=CCNC(=O)COc1ccc(Cl)cc1Cl | -56.4 | 0.9 | 115.0*
Cc1ccc(S(=O)(=O)N(C)C[C@@H]2Oc3ccc(NC(=O)Nc4ccccc4)cc3CC(=O)N([C@@H](C)CO)C[C@@H]2C)cc1 | -11.9 | · | 124.3*
CCC(C)C(O)C(C)(O)/C=C/C1=CC2=CC(=O)C(C)(O)C(O)C2CO1 (configuration not stated) | -17.8 | · | ·
O=C(COc1ccc(Cl)cc1)Nc1ccc(O)cc1C(=O)O | · | · | -11.9
COc1ccc(Cn2c(-c3nonc3NC(C)=O)nc3ccccc32)cc1 | · | -0.7 | 44.8
COc1ccc(CN(C)C[C@H]2OCCCC[C@@H](C)Oc3ccc(NC(=O)Nc4ccc(C(F)(F)F)cc4)cc3C(=O)N([C@H](C)CO)C[C@@H]2C)cc1 | ? | · | 85.1*
C[C@H](CO)N1C[C@H](C)[C@@H](CN(C)Cc2ccc(Oc3ccccc3)cc2)Oc2c(NS(=O)(=O)c3ccc(Cl)cc3)cccc2C1=O | 2.5 | -3.6 | 104.0*
CC(C)Oc1ccccc1-c1nc(SCC(N)=O)n[nH]1 | · | 2.6 | 24.2
COc1cc([N+](=O)[O-])ccc1NC(=O)CCN1C(=O)C2C3C=CC(C4CC34)C2C1=O (configuration not stated) | · | 0.8 | 33.9
Cc1cc(N(CC(=O)NC2CCCCC2)S(C)(=O)=O)ccc1Br | · | -0.9 | 32.5
COc1ccc(C(=O)NCCSc2ccccn2)cc1 | · | 1.3 | 24.8
C[C@H](CO)N1C[C@H](C)[C@H](CN(C)C(=O)Nc2ccc(F)cc2)Oc2ccc(NC(=O)Nc3ccc(F)cc3)cc2C1=O | 106.9* | -3.9 | 18.3
COc1cc(-c2nnc(SCC(=O)c3ccco3)n2C)cc(OC)c1OC | 17.6 | -1.3 | 3.7

Screening results: PubChem BioAssay, Broad Institute
